Data: PubChem BioAssay (Tox21)
Values joined by “and” are separate entries in the source; they are usually repeats but may differ in a detail not shown here. Equal entries are not always repeated. Inconclusive results are not listed. Where a structure was tested more than once in an assay, its records may differ in their call. Active and inactive are the calls of the source. Unless noted, calls follow the shape of the dose curve; as a rule, active = well fitted curve in the direction sought with a large enough effect in the repeat runs; inconclusive = weak or mixed curves; inactive = no such curve, though single readings can be large; an effect the other way counts as inactive or inconclusive.

Key:
[1] = qHTS assay to identify small molecule agonists of the constitutive androstane receptor (CAR) signaling pathway - cell viability counter screen (AID 1224836); also: nearly all actives have a fitted effect of over 45% in size
Procedure, shortened: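 Fluorescence from CellTiter-Fluor indicates live cells after 23 h exposure. The human hepatoma line expresses hCAR and a CYP2B6-2.2kb reporter. Incubation medium contains 0.75 uM PK11195 (final).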

[2] = qHTS assay to identify small molecule antagonists of the constitutive androstane receptor (CAR) signaling pathway - cell viability counter screen (AID 1224837); also: nearly all actives have a fitted effect of over 45% in size
Procedure, shortened: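 In quantitative HTS format, compounds at 15 concentrations were applied to HepG2 cells double-transfected with hCAR and CYP2B6-2.2kb under 50 nM CITCO stimulation; live-cell protease activity was read after 23 hr via CellTiter-Fluor.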

[3] = target: Nuclear receptor subfamily 1 group I member 3 (Homo sapiens) (UniProt Q14994); assay: qHTS assay to identify small molecule antagonists of the constitutive androstane receptor (CAR) signaling pathway (AID 1224838); also: nearly all actives have a fitted effect of over 40% in size
Procedure, shortened: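 CITCO-stimulated (50 nM final) HepG2 cells stably transfected with hCAR and CYP2B6-2.2kb luciferase were exposed to compounds at 15 concentrations for 24 h at 37 C/5% CO2. A luciferase reagent was added and luminescence recorded after 30 min.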

[4] = target: Nuclear receptor subfamily 1 group I member 3 (Homo sapiens) (UniProt Q14994); assay: qHTS assay to identify small molecule agonists of the constitutive androstane receptor (CAR) signaling pathway (AID 1224839);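 also: HepG2 cells stably carrying human CAR and a CYP2B6 luciferase reporter; nearly all actives have a fitted effect of over 15% in size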
Procedure, shortened: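 Stable hCAR/CYP2B6-2.2kb HepG2 line in DMEM with 10% FBS; compounds (15 concentrations) and 0.75 uM PK11195 final, 24 h at 37 C/5% CO2, then ONE-Glo luminescence after 30 min.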

[5] = qHTS assay to identify small molecule antagonists of the estrogen related receptor signaling pathway with the pleiotropic PPARgamma coactivator (PGC) from Tox21 10K library - cell viability counter screen (AID 1224840; active = well fitted cell-killing curve with a large enough effect in the repeat runs, not every such curve was filed as active; also: nearly all actives have a fitted effect of over 40% in size)
Procedure, shortened: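 Viability counter screen, PGC/ERR cells: 17.5 h compound exposure at 37 C, CellTiter-Fluor fluorescence endpoint.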

[6] = qHTS assay to identify small molecule antagonists of the estrogen related receptor signaling pathway with the pleiotropic PPARgamma coactivator (PGC) from Tox21 10K library (AID 1224841; call rule not given here; also: actives are mostly falling curves and most rising ones were filed inactive; nearly all actives have a fitted effect of over 50% in size)
Procedure, shortened: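 In the PGC/ERR line, DMSO solutions of test chemicals are pin-delivered to 2,000 cells/well six hours after dispensing. Following eighteen hours' incubation, One-Glo reagent is added and luminescence recorded.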

[7] = target: Thyrotropin receptor (Homo sapiens) (UniProt P16473); assay: qHTS assay to identify small molecule agonists of the thyroid stimulating hormone receptor (TSHR) signaling pathway (AID 1224843; calls by dose curve; also: nearly all actives have a fitted effect of over 45% in size)
Procedure, shortened: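 Compounds are titrated over 15 concentrations, in triplicate, onto TSHR-HEK293 cells seeded at 800/well. Plates sit 30 min at room temperature before cAMP-d2 and anti-cAMP cryptate are added; signal is read after a further hour.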

[8] = qHTS assay to identify small molecule agonists of the hypoxia (HIF-1) signaling pathway - cell viability counter screen (AID 1224844; calls by dose curve; also: nearly all actives have a fitted effect of over 50% in size)
Procedure, shortened: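 Same wells as the HIF-1 reporter screen; ME-180 cells carrying HRE-bla, 17 hr treatment at 37C; CellTiter-Glo luminescence read after 30 min at room temperature.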

[9] = qHTS assay to identify small molecule agonists of the hypoxia (HIF-1) signaling pathway (AID 1224846; active = well fitted activation curve with a large enough effect in the signal ratio in the repeat runs, not every such curve was filed as active; the % refers to the signal ratio)
Procedure, shortened: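 In ME-180 cells bearing an HRE-bla construct, 17 h treatment with DMSO-dissolved compounds at 37C was followed by CCF4-AM loading to quantify reporter induction.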

[10] = qHTS assay to identify small molecule agonists of H2AX - cell viability counter screen (AID 1224847; calls by dose curve; also: top concentration of the series differs between compounds; nearly all actives have a fitted effect of over 30% in size)
Procedure, shortened: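 Viability of CHO-K1 (wild type) cells after 3 hr compound exposure was measured by CellTiter-Glo luminescence.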

[11] = qHTS assay to identify small molecule agonists of the estrogen related receptor (ERR) signaling pathway from Tox21 library (AID 1224849; calls by dose curve; also: nearly all actives have a fitted effect of over 15% in size); conditions: ERR reporter cell line, ONE-Glo luciferase, 18 h
Procedure, shortened: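 Reporter cells (ERR, NTP source) treated with Tox21 10K compounds 18 h, 37 C. Readout: ONE-Glo luminescence, 30 min RT.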

[12] = qHTS RealTime-Glo MT Cell Viability Assay in HepG2 cells - 24 hour (AID 1224867); also: nearly all actives have a fitted effect of over 50% in size
Procedure, shortened: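 Tox21 10K library screened in qHTS format on HepG2 cells carrying RealTime-Glo reagents. Compounds were added after a 5 h preincubation, and the luminescent signal from continuous culture was measured repeatedly during 40 h treatment.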

[13] = qHTS RealTime-Glo MT Cell Viability Assay in HEK293 cells - 32 hour (AID 1224868); also: top concentration of the series differs between compounds; nearly all actives have a fitted effect of over 50% in size
Procedure, shortened: (§1)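 Luminescence generated by NanoLuc from substrate produced by living HEK293 cells served as the viability signal. Each value reflects the reading at its stated time point during continuous 40 h compound exposure at 37 C.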

[14] = A CellTox Green Cytotoxicity Assay to monitor cytotoxicity in HEK293 cells - 0 hour (AID 1224869); also: nearly all actives have a fitted effect of over 50% in size
Procedure, shortened: (§2)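 Homogeneous no-lysis format: HEK293 cell suspension mixed with CellTox Green reagent, seeded, incubated 5 h at 37 C/5% CO2, then dosed by pintool with compound in DMSO.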

[15] = qHTS RealTime-Glo MT Cell Viability Assay in HepG2 cells - 40 hour (AID 1224870); also: nearly all actives have a fitted effect of over 50% in size
Procedure, shortened: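 HepG2 cells mixed with RealTime-Glo MT reagents (NanoLuc plus cell-permeant prosubstrate) were seeded at 600 cells/well, incubated 5 h at 37 C/5% CO2, then pinned with compounds in DMSO; nonlytic luminescence tracked viability during 40 h treatment.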

[16] = A CellTox Green Cytotoxicity Assay to monitor cytotoxicity in HEK293 cells - 40 hour (AID 1224871); also: nearly all actives have a fitted effect of over 45% in size; also: potency is read from the fitted curve at half-maximal effect
Procedure, shortened: as §2

[17] = qHTS RealTime-Glo MT Cell Viability Assay in HEK293 cells - 16 hour (AID 1224872)
Procedure, shortened: as §1

[18] = target: Luciferin 4-monooxygenase (Photinus pyralis) (UniProt P08659); assay: qHTS assay to identify small molecule inhibitors of firefly luciferase (AID 1224835); also: nearly all actives have a fitted effect of over 25% in size
Procedure, shortened: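 Quantitative HTS format; KM concentrations of both substrates. Purified P. pyralis FLuc activity quantified from luminescence images.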

[19] = qHTS assay to identify small molecule agonists of H2AX (AID 1224845; active = well fitted activation curve with a large enough effect in the signal ratio in the repeat runs, not every such curve was filed as active; the % refers to the signal ratio)
Procedure, shortened: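 Wild-type CHO-K1 cells plated overnight, then exposed 3 hr at 37C to compounds at 15 concentrations (0.76% DMSO). Lysed, then HTRF anti-pH2AX(S139)-cryptate/anti-H2AX-d2 detection after 24 hr at room temperature; emissions 665 and 620 nm.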
% is scaled to controls: 0 for no effect and ±100 for the full control effect.

Sequence of Nuclear receptor subfamily 1 group I member 3 (Homo sapiens) (Q14994 whole entry, looked up): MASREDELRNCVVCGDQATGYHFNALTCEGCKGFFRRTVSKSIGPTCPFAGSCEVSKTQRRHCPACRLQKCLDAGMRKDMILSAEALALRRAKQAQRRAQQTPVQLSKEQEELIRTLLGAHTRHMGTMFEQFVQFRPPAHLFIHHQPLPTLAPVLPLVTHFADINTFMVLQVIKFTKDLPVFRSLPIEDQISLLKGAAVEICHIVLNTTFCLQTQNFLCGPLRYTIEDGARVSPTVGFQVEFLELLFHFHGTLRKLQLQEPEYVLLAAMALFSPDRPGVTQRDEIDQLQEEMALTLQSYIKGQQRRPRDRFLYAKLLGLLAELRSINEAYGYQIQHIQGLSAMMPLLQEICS
Sequence of Luciferin 4-monooxygenase (Photinus pyralis) (P08659 whole entry, looked up): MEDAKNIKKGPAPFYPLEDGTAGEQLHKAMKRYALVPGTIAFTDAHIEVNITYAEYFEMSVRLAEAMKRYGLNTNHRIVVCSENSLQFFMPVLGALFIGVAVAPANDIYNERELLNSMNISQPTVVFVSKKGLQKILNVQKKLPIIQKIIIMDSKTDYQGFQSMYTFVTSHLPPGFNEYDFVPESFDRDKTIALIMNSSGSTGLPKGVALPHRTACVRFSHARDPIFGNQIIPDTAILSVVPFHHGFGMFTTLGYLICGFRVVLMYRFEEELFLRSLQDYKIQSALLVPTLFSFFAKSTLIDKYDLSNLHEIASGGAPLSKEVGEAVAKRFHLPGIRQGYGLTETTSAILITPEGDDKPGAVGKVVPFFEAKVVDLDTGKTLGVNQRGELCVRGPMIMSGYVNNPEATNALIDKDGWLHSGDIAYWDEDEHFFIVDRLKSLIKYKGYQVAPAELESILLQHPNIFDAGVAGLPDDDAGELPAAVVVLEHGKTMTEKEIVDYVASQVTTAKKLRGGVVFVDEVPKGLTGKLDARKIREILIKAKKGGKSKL
Sequence of Thyrotropin receptor (Homo sapiens) (P16473 whole entry, looked up): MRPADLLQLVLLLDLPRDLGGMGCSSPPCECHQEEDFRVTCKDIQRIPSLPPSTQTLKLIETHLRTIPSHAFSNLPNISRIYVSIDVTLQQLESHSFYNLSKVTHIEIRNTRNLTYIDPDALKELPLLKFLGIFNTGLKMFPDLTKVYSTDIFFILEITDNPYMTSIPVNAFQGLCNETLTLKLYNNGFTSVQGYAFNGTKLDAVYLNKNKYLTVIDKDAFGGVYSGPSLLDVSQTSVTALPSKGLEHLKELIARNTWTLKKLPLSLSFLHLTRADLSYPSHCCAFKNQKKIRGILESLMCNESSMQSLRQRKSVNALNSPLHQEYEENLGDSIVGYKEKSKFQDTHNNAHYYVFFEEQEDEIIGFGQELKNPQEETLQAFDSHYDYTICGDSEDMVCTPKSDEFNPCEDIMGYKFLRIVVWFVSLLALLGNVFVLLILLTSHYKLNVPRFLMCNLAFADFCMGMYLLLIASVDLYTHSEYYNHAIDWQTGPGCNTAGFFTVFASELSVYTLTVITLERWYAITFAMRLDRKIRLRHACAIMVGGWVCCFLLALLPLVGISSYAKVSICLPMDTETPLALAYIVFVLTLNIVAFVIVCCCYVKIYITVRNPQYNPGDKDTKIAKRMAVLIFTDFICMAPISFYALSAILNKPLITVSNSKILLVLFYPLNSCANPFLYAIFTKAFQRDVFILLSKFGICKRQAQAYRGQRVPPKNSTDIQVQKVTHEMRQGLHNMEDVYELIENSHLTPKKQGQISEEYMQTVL

Nc1ccc(O)c(C(=O)O)c1
inactive: Potency [1] | Potency [2] | Potency [3] | Potency [4] | Potency [5] | Potency [6] | outcome [7] | Potency [8] | outcome [9] | outcome [10] | activity change, positive = activation ([11]; at 42.5 µM (top of the series)) -9.77% | activity change, positive = activation ([11]; at 92.4 µM (top of the series)) -1.78% and -6.73% | Potency [12] | Potency [13] | outcome [14] | Potency [15] | Potency [16] | Potency [17]

C/C=C/c1ccc(OC)cc1
inactive: Potency [18] | Potency [1] | Potency [2] | Potency [3] | Potency [4] | Potency [5] | outcome [7] | Potency [8] | outcome [19] | outcome [9] | outcome [10] | Potency [12] | Potency [13] | outcome [14] | Potency [15] | Potency [16] | Potency [17]

CC(C)[C@@H]1CC[C@@H](C)C[C@H]1O
inactive: Potency [18] | Potency [1] | Potency [2] | Potency [3] | Potency [4] | Potency [5] | outcome [7] | Potency [8] | outcome [19] | outcome [9] | outcome [10] | Potency [12] | Potency [13] | outcome [14] | Potency [15] | Potency [16] | Potency [17]

O=C(O)c1cccc([N+](=O)[O-])c1
inactive: Potency [18] | Potency [1] | Potency [2] | Potency [5] | Potency [8] | outcome [19] | outcome [9] | outcome [10] | Potency [12] | Potency [13] | outcome [14] | Potency [15] | Potency [16] | Potency [17]

Cc1ccccc1C(OCCN(C)C)c1ccccc1 (configuration not stated)
inactive: Potency [18] | Potency [1] | Potency [2] | Potency [3] | Potency [4] | Potency [5] | outcome [7] | Potency [8] | outcome [19] | outcome [10] | activity change, positive = activation ([11]; at 42.5 µM (top of the series)) 0.836% | activity change, positive = activation ([11]; at 92.4 µM (top of the series)) 0.151% and 0.194% | Potency [12] | Potency [13] | outcome [14] | Potency [15] | Potency [16] | Potency [17]

Nc1ccc(S(=O)(=O)Nc2nccs2)cc1
inactive: Potency [18] | Potency [1] | Potency [2] | Potency [5] | Potency [6] | outcome [7] | Potency [8] | outcome [19] | outcome [10] | activity change, positive = activation ([11]; at 42.5 µM (top of the series)) 5.51% | activity change, positive = activation ([11]; at 92.4 µM (top of the series)) -7.05% and 5.21% and 6.11% | Potency [12] | Potency [13] | outcome [14] | Potency [15] | Potency [17]
inactive and 43.6 µM (active): Potency [16]

NC(=O)NC1NC(=O)NC1=O (configuration not stated)
inactive: Potency [18] | Potency [1] | Potency [2] | Potency [3] | Potency [4] | Potency [5] | outcome [7] | Potency [8] | outcome [19] | outcome [9] | outcome [10] | Potency [12] | Potency [13] | outcome [14] | Potency [15] | Potency [16] | Potency [17]

CCCC(O)C(CC)CO (configuration not stated)
inactive: Potency [18] | Potency [1] | Potency [2] | Potency [5] | Potency [8] | outcome [19] | outcome [9] | outcome [10] | Potency [12] | Potency [13] | outcome [14] | Potency [15] | Potency [16] | Potency [17]
